Measured values published in PubChem BioAssay (Tox21).
Records with an inconclusive call do not appear. Active and inactive are the calls of the source. Unless noted, calls come from the whole dose curve; as a rule, active = well fitted curve in the direction sought with a large enough effect in the repeat runs; inconclusive = weak or mixed curves; inactive = no such curve, though single readings can be large; an effect the other way counts as inactive or inconclusive.

Assays:
[1] = qHTS assay to identify small molecule agonists of the peroxisome proliferator-activated receptor delta (PPARd) signaling pathway - cell viability counter screen (AID 743211); note: nearly all actives have a fitted effect of over 55% in size
How it was run: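 Viability of GeneBLAzer PPARd UAS-bla HEK293H cells was assessed after 17 h compound incubation at 37C, using CellTiter-Glo reagent added after the reporter read and luminescence recorded 30 min later.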

[2] = molecular target: Peroxisome proliferator-activated receptor delta (Homo sapiens) (UniProt Q03181); experiment: qHTS assay to identify small molecule agonists of the peroxisome proliferator-activated receptor delta (PPARd) signaling pathway (AID 743212; calls by dose curve)
How it was run: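 Beta-lactamase reporter readout: a ratiometric FRET signal from the LiveBLAzer substrate after 2 h at room temperature. Compound exposure at 37 °C in PPARδ-bla HEK293H cells driven by an upstream activator sequence.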

[3] = molecular target: Peroxisome proliferator-activated receptor delta (Homo sapiens) (UniProt Q03181); experiment: qHTS assay to identify small molecule antagonists of the peroxisome proliferator-activated receptor delta (PPARd) signaling pathway (AID 743215; active = well fitted inhibition curve with a large enough effect in the signal ratio in the repeat runs, not every such curve was filed as active; the % refers to the signal ratio;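 note: cells stimulated with agonist L165041 at 300 nM final during compound exposure; series mostly up to about 62 µM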)
How it was run: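 HEK293H GeneBLAzer PPARd UAS-bla reporter cells; cpd + L165041 300 nM final, 17 h 37 C; LiveBLAzer B/G FRET substrate 2 h RT; fluorescence intensity read-out. Antagonist mode.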

[4] = molecular target: Bile acid receptor (Homo sapiens) (UniProt Q96RI1); experiment: qHTS assay to identify small molecule antagonists of the farnesoid-X-receptor (FXR) signaling pathway (AID 743217; active = well fitted inhibition curve with a large enough effect in the signal ratio in the repeat runs, not every such curve was filed as active; the % refers to the signal ratio)
How it was run: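 Read-out: beta-lactamase FRET fluorescence (LiveBLAzer B/G substrate, 2 h, room temperature) in GeneBLAzer FXR-UAS-bla HEK 293T cells. Compounds were co-dosed with 50 uM chenodeoxycholic acid (final) and incubated 16 h at 37 °C.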

[5] = qHTS assay to identify small molecule agonists of the farnesoid-X-receptor (FXR) signaling pathway - cell viability counter screen (AID 743218); note: nearly all actives have a fitted effect of over 45% in size
How it was run: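 Luminescence from CellTiter-Glo, read after 30 min at RT, reports viability of GeneBLAzer FXR-UAS-bla HEK 293T cells treated 16 h with compounds in the wells used for the beta-lactamase reporter.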

[6] = molecular target: Bile acid receptor (Homo sapiens) (UniProt Q96RI1); experiment: qHTS assay to identify small molecule agonists of the farnesoid-X-receptor (FXR) signaling pathway (AID 743220; active = well fitted activation curve with a large enough effect in the signal ratio in the repeat runs, not every such curve was filed as active; the % refers to the signal ratio)
How it was run: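 FXR-UAS-bla HEK 293T cells carrying a UAS-driven beta-lactamase reporter were plated for 5 h at 37C/5% CO2, then exposed to DMSO-dissolved Tox21 10K compounds for 16 h at 37C. A LiveBLAzer B/G FRET substrate was loaded for 2 h at room temperature before fluorescence reading.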

[7] = qHTS assay to identify small molecule antagonists of the farnesoid-X-receptor (FXR) signaling pathway - cell viability counter screen (AID 743221; active = well fitted cell-killing curve with a large enough effect in the repeat runs, not every such curve was filed as active; note: nearly all actives have a fitted effect of over 50% in size)
How it was run: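 Quantitative HTS of the Tox21 10K library run in parallel with the beta-lactamase reporter read. HEK 293T cells carrying a UAS-driven bla reporter got compound and 50 uM CDCA (final) for 16 h; ATP-based luminescence followed.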

[8] = molecular target: Vitamin D3 receptor (Homo sapiens) (UniProt P11473); experiment: qHTS assay to identify small molecule agonists of the vitamin D receptor (VDR) signaling pathway (AID 743222; calls by dose curve)
How it was run: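 Beta-lactamase reporter readout (LiveBLAzer B/G FRET, 2 h RT) in VDR-bla cells after 16 h compound treatment at 37C, 5% CO2; cells pre-incubated 4 h before pin transfer of DMSO solutions.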

[9] = molecular target: Vitamin D3 receptor (Homo sapiens) (UniProt P11473); experiment: qHTS assay to identify small molecule antagonists of the vitamin D receptor (VDR) signaling pathway (AID 743223; active = well fitted inhibition curve with a large enough effect in the signal ratio in the repeat runs, not every such curve was filed as active; the % refers to the signal ratio)
How it was run: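 Fluorescence from LiveBLAzer B/G FRET substrate, read after 2 h at room temperature, reflects beta-lactamase reporter activity in VDR-bla cells treated 16 h at 37C with compounds and agonist 1alpha,25-dihydroxyvitamin D3 (3 nM final).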

[10] = qHTS assay to identify small molecule agonists of the vitamin D receptor (VDR) signaling pathway - cell viability counter screen (AID 743224); note: series mostly up to about 63 µM; nearly all actives have a fitted effect of over 50% in size
How it was run: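 Cytotoxicity counter screen: VDR-bla cells, 16 h compound exposure at 37C, 5% CO2; CellTiter-Glo luminescence, 30 min RT, same wells as bla read.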

[11] = qHTS assay to identify small molecule agonists of the NFkB signaling pathway - cell viability counter screen (AID 1159515; calls by dose curve; note: series mostly up to about 61 µM; nearly all actives have a fitted effect of over 55% in size)
How it was run: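 ME-180 NFkB-bla cells, 2,000/well; overnight attach; compound 5 hr, 37 C/5% CO2; LiveBLAzer substrate 1.5 hr RT; then CellTiter-Glo in same wells, 30 min RT, luminescence read.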

[12] = qHTS assay to identify small molecule agonists of the endoplasmic reticulum stress response signaling pathway (AID 1159516; active = well fitted activation curve with a large enough effect in the signal ratio in the repeat runs, not every such curve was filed as active; the % refers to the signal ratio)
How it was run: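 HeLa ESRE-bla reporter line; cpd 5 h, 37 C/5% CO2; LiveBLAzer B/G FRET substrate 2 h RT; ex 405, em 460/530 nm.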

[13] = qHTS assay to identify small molecule antagonists of the retinoid-related orphan receptor gamma (ROR-gamma) signaling pathway - cell viability counter screen (AID 1159520); note: nearly all actives have a fitted effect of over 50% in size
How it was run: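 Cytotoxicity was read from cellular ATP (CellTiter-Glo luminescence) after 16 hr at 37 C with 1 uM doxycycline induction. The inducer was added 2 hr after compound transfer to Tet-on ROR gamma CHO cells.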

[14] = molecular target: Nuclear receptor ROR-gamma (Homo sapiens) (UniProt P51449); experiment: qHTS assay to identify small molecule antagonists of the retinoid-related orphan receptor gamma (ROR-gamma) signaling pathway (AID 1159521;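 note: CHO cells with doxycycline inducible ROR-gamma driving an RORE luciferase reporter; top concentration of the series differs between compounds; nearly all actives have a fitted effect of over 50% in size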)
How it was run: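 RORγ antagonism is scored from reduced reporter luminescence in Tet-on CHO cells. Induction used 1 uM final doxycycline hyclate for 16 h at 37 C, following a 2 h compound exposure.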

[15] = qHTS assay to identify small molecule agonists of the AP-1 signaling pathway - cell viability counter screen (AID 1159525; calls by dose curve; note: nearly all actives have a fitted effect of over 55% in size)
How it was run: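 Intracellular ATP by Cell Titer Glo luminescence (30 min, RT) in the same ME-180 AP-1-bla wells after the 5 h compound exposure at 37 °C. Normalised to tetra n-octyl ammonium bromide and DMSO controls.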

[16] = qHTS assay to identify small molecule agonists of the AP-1 signaling pathway (AID 1159526; calls by dose curve)
[17] = molecular target: Retinoic acid receptor RXR-alpha (Homo sapiens) (UniProt P19793); experiment: qHTS assay to identify small molecule agonists of the RXR signaling pathway (AID 1159527; calls by dose curve; note: nearly all actives have a fitted effect of over 35% in size)
How it was run: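 qHTS of the Tox21 10K library in GeneBLAzer RXR-alpha HEK 293T cells carrying a beta-lactamase reporter […]; 16 hr treatment, 9-cis retinoic acid as agonist control, FRET read-out.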

[18] = qHTS assay to identify small molecule agonists of the endoplasmic reticulum stress response signaling pathway - cell viability counter screen (AID 1159517; calls by dose curve)
How it was run: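 ESRE-bla HeLa cells (1,500/well) were plated overnight at 37 C and exposed to compounds for 5 hr. After the 2 hr beta-lactamase substrate read, CellTiter-Glo went into the same wells, and luminescence was read after 30 min at room temperature.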

[19] = qHTS assay to identify small molecule antagonists of the peroxisome proliferator-activated receptor delta (PPARd) signaling pathway - cell viability counter screen (AID 743213); note: nearly all actives have a fitted effect of over 50% in size
How it was run: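 PPARd-bla HEK293H cells (3000/well) got compound plus 300 nM L165041 agonist for 17 h at 37 C. Viability in the same wells came from CellTiter-Glo luminescence after 30 min at room temperature.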

[20] = qHTS assay to identify small molecule antagonists of the vitamin D receptor (VDR) signaling pathway - cell viability counter screen (AID 743225); note: nearly all actives have a fitted effect of over 50% in size
How it was run: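 Cells (VDR-UAS-bla HEK 293T) are plated, rested 4 h at 37C, dosed with compound and 3 nM final 1-alpha,25-dihydroxy vitamin D3, and incubated 16 h. Viability is taken from CellTiter-Glo luminescence in the reporter wells.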

Measured: Potency

Chain of Bile acid receptor (Homo sapiens) (Q96RI1 whole entry, looked up): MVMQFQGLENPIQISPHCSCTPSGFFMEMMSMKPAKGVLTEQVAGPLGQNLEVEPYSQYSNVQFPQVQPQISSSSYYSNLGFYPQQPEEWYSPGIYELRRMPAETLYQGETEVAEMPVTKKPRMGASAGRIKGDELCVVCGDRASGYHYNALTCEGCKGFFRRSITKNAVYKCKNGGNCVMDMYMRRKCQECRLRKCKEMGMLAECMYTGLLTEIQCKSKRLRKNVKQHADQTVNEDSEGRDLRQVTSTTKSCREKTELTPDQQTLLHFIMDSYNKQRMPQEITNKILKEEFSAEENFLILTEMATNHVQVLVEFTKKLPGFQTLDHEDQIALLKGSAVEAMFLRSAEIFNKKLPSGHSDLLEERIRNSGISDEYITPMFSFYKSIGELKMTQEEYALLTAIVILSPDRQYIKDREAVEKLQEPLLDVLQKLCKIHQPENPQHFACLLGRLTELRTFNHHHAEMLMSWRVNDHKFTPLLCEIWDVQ
Chain of Peroxisome proliferator-activated receptor delta (Homo sapiens) (Q03181 whole entry, looked up): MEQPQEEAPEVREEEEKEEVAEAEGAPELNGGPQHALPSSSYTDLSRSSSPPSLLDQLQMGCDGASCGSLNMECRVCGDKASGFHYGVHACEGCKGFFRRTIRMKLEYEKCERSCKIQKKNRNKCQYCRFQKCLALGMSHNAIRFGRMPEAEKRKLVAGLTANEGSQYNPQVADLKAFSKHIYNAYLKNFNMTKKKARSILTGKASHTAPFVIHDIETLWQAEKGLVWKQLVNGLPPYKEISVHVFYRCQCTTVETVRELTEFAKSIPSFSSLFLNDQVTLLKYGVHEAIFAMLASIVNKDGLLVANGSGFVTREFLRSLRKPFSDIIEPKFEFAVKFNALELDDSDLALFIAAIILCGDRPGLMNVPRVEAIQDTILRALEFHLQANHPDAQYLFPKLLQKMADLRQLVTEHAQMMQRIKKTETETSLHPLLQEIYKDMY
Chain of Retinoic acid receptor RXR-alpha (Homo sapiens) (P19793 whole entry, looked up): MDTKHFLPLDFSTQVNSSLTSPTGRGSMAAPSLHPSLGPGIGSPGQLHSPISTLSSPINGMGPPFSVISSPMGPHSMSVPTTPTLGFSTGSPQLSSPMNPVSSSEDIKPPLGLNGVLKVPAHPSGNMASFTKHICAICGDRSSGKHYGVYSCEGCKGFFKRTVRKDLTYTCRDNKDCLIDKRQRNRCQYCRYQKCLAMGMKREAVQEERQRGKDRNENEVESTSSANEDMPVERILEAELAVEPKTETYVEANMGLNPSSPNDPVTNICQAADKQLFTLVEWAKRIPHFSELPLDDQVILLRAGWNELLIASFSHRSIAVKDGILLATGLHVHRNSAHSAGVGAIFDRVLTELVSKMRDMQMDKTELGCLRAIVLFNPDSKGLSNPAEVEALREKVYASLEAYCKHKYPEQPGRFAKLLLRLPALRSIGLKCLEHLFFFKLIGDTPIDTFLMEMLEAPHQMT
Chain of Vitamin D3 receptor (Homo sapiens) (P11473 whole entry, looked up): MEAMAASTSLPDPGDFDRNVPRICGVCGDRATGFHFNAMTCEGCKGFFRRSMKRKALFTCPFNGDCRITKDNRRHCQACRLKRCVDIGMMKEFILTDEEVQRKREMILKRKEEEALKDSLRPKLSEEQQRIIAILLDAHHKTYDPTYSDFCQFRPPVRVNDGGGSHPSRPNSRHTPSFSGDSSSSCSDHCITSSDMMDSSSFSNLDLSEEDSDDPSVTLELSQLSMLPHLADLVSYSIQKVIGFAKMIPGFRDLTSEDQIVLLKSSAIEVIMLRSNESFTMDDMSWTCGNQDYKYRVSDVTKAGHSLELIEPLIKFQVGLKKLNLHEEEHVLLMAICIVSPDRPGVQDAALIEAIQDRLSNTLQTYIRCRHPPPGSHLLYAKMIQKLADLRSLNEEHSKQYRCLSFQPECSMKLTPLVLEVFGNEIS

CC(CO)Oc1ccccc1 (stereo not drawn)
not listed: [18] | [19] | [20]
inactive: all other assays above

CN(C)[C@@H](CCOc1cccc2ccccc12)c1ccccc1
inactive: [2] | [3] | [4] | [6] | [7] | [9] | [11] | [12] | [18]

CCCCNS(=O)(=O)c1ccc(C)cc1
not listed: [4] | [6] | [7] | [8] | [9] | [18]
inactive: all other assays above

CCCC(=O)OCOC(=O)C1=C(C)NC(C)=C(C(=O)OC)C1c1cccc(Cl)c1Cl (stereo not drawn)
not listed: [1] | [2] | [3] | [4] | [6] | [18]
inactive: all other assays above

OC[C@H]1O[C@H](O[C@H]2O[C@H](CO)[C@@H](O)[C@H](O)[C@H]2O)[C@H](O)[C@@H](O)[C@@H]1O
not listed: [2] | [3] | [9] | [17] | [18]
inactive: all other assays above

COC(=O)c1ccccc1OC
not listed: [7] | [8] | [9] | [18]
inactive: all other assays above

O=C(/C=C/c1ccc(O)c(O)c1)O[C@@H](C(=O)O)[C@@H](OC(=O)/C=C/c1ccc(O)c(O)c1)C(=O)O
not listed: [2] | [7] | [8] | [18] | [19] | [20]
inactive: all other assays above

O[C@@H]([C@H](O)[C@H](O)CBr)[C@H](O)CBr
not listed: [1] | [7] | [8] | [9] | [18] | [19]
inactive: all other assays above
